Assay results as given in PubChem BioAssay (Tox21).
Records with an inconclusive call do not appear. Calls of active or inactive are those of the source. Unless noted, calls come from the whole dose curve; as a rule, active = well fitted curve in the direction sought with a large enough effect in the repeat runs; inconclusive = weak or mixed curves; inactive = no such curve, though single readings can be large; an effect the other way counts as inactive or inconclusive. Starred links: 1 amine or outer side, 2 acyl side, 3 side chain; linkers in the order of their positions; H or OH if unused. Positions of bridges follow the written chain, without caps; N, C: chain ends. Non-standard residues stand in square brackets, D forms with d. Residues, ends and D or L forms follow the SMILES beside them. *: point of attachment. X5 = NC1=N[C@@H]([C@H](N[*:1])C(=O)[*:2])C[C@H](O)N1; ΔAla(Z-3-ureido) = NC(=O)N/C=C(\N)C(=O)O; β3hOrn = NCCC[C@H](N)CC(=O)*; Dap = NC[C@H](N)C(=O)O

Key:
[1] = qHTS assay for small molecule agonists of the p53 signaling pathway (AID 651631; calls by dose curve; note: nearly all actives have a fitted effect of over 15% in size; note: potency is the fitted concentration of half-maximal effect)
How it was run: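 Read-out is beta-lactamase FRET fluorescence measured 2 h after substrate addition at room temperature, in HCT-116 cells with a p53 response element-driven reporter exposed to compounds for 16 h at 37 °C.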

[2] = qHTS assay for small molecules that induce genotoxicity in human embryonic kidney cells expressing luciferase-tagged ATAD5 (AID 651632); note: nearly all actives have a fitted effect of over 15% in size
How it was run: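 Luminescence read-out: after 16 hr compound exposure at 37C, ATAD5-luciferase HEK293T cells received Amplite, 30 min RT, then CCD imaging. A rise in signal marks genotoxic stress.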

[3] = qHTS assay for small molecule agonists of the p53 signaling pathway - cell viability (AID 651633; calls by dose curve;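 note: p53RE-bla HCT reporter cells with a stable beta-lactamase p53 reporter; series mostly up to about 83 µM; nearly all actives have a fitted effect of over 30% in size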)
How it was run: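 p53RE-bla cells were treated with compound for 16 hours at 37 C. Cytotoxicity was then measured as CellTiter-Glo luminescence after 30 min at room temperature.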

[4] = qHTS assay for small molecules that induce genotoxicity in human embryonic kidney cells expressing luciferase-tagged ATAD5 - cell viability (AID 651634; calls by dose curve; note: nearly all actives have a fitted effect of over 25% in size)
How it was run: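 HEK293T ATAD5-luc cells, 2,000/well; compound 15.5 hr, 37C/5% CO2; CellTiter-Fluor 30 min, 37C; fluorescence read.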

[5] = qHTS assay for small molecule disruptors of the mitochondrial membrane potential - cell viability (AID 720634; calls by dose curve;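 note: human HepG2 liver cancer cells; series mostly up to about 83 µM; nearly all actives have a fitted effect of over 20% in size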)
How it was run: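 Luminescence from CellTiter-Glo (ATP content) gave viability in HepG2 cells, read in the same wells as the MMP dye assay after 1 hr compound exposure at 37 C.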

[6] = qHTS assay for small molecule disruptors of the mitochondrial membrane potential (AID 720635); note: potency is the fitted concentration of half-maximal effect
How it was run: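 HepG2 cells exposed to compound 1 hr at 37C, then Mito-MPS dye 30 min. Ratio read of aggregate (540/590 nm) versus monomer (490/535 nm) fluorescence.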

[7] = qHTS assay to test for compound auto fluorescence at 590 nm (red) in HepG2 cells (AID 720674)
How it was run: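 HepG2 cells, 2,000 per well in MEM with 10% FBS, attached overnight at 37 C, then got 23 nL compound or DMSO. After 1 hr at 37 C, 5% CO2, red fluorescence was read at 540/590 nm against Rose Bengal sodium as reference.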

[8] = qHTS assay to test for compound auto fluorescence at 535 nm (green) in HepG2 cells (AID 720675)
[9] = qHTS assay to test for compound auto fluorescence at 460 nm (blue) in HEK293 cells (AID 720678)
How it was run: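 Auto fluorescence in the blue band was quantified as triamterene equivalency. HEK293 cells were seeded at 2,000/well, dosed after a 4-5 hr attachment, and kept overnight at 37C before the 405/460 nm reading.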

[10] = qHTS assay to test for compound auto fluorescence at 590 nm (red) in HEK293 cells (AID 720679)
How it was run: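 Autofluorescence equivalency to Rose Bengal sodium, 540/590nm, in HEK293 cells exposed overnight to 23 nL compound per well.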

Measured: Potency

COc1cc(S(C)=O)ccc1-c1nc2ncccc2[nH]1 (centres undefined)
inactive: all assays above

CCC(CN)CC(C)CCNCC(O)CNCC(C)CC(CC)CN (centres undefined)
inactive: all assays above

Cn1nnnc1SCC1=C(C(=O)O)N2C(=O)[C@@H](NC(=O)[C@H](OC=O)c3ccccc3)[C@H]2SC1
not listed: [10]
inactive: all other assays above

O=P(O)(O)OC(Cn1cncn1)(Cn1cncn1)c1ccc(F)cc1F
inactive: all assays above

NCCC[C@H](N)CC(=O)N[C@H]1CNC(=O)[C@H]([C@H]2C[C@H](O)NC(N)=N2)NC(=O)/C(=C/NC(N)=O)NC(=O)[C@H](CO)NC(=O)[C@H](CO)NC1=O (β3hOrn-[Dap]SS[ΔAla(Z-3-ureido)][X5]; lactam 1-C)
inactive: all assays above

O=C(CCCN1CCC(C(=O)c2ccc(F)cc2)CC1)c1ccc(F)cc1
inactive: all assays above

CC(CN(C)C)CN1c2ccccc2S(=O)(=O)c2ccccc21 (centres undefined)
inactive: all assays above

CNC[C@@H]1CC[C@@H](N)[C@@H](O[C@H]2[C@H](O)[C@@H](O[C@H]3OC[C@](C)(O)[C@H](NC)[C@H]3O)[C@H](N)C[C@@H]2N)O1
inactive: all assays above

NC[C@@H]1O[C@H](O[C@H]2[C@@H](O)[C@H](O[C@@H]3[C@@H](O)[C@H](N)C[C@H](N)[C@H]3O[C@H]3O[C@H](CO)[C@@H](O)[C@H](O)[C@H]3N)O[C@@H]2CO)[C@H](N)[C@@H](O)[C@@H]1O
not listed: [10]
inactive: all other assays above

CC(C)(CO)[C@@H](O)C(=O)NCCC(=O)NCCSSCCNC(=O)CCNC(=O)[C@H](O)C(C)(C)CO
inactive: all assays above

O=S(O)CNc1ccc(S(=O)(=O)c2ccc(NCS(=O)O)cc2)cc1
not listed: [10]
inactive: all other assays above

COc1ccc(CCNCC(O)COc2cccc(C)c2)cc1OC (centres undefined)
inactive: all assays above

CCOC(=O)[C@H](CCc1ccccc1)N[C@@H](C)C(=O)N1CC2(C[C@H]1C(=O)O)SCCS2
inactive: all assays above

CC#CCC(C)[C@H](O)/C=C/[C@@H]1[C@H]2C/C(=C/CCCC(=O)O)C[C@H]2C[C@H]1O (some centres undefined)
inactive: all assays above

CS(=O)(=O)NC(=O)CCC/C=C\C[C@H]1C(=O)C[C@@H](O)[C@@H]1/C=C/[C@H](O)COc1ccccc1
inactive: all assays above

OC[C@@H](O)C(O)[C@H](O)CO
inactive: all assays above

CC(C)CN(C[C@@H](OP(=O)(O)O)[C@H](Cc1ccccc1)NC(=O)O[C@H]1CCOC1)S(=O)(=O)c1ccc(N)cc1
not listed: [10]
inactive: all other assays above

C=CCN1CCCC1CNC(=O)c1cc(S(N)(=O)=O)cc(OC)c1OC (centres undefined)
inactive: all assays above

OCC(O)COc1ccc(Cl)cc1 (centres undefined)
inactive: all assays above

CCC(c1ccccc1)c1noc(CCN(CC)CC)n1 (centres undefined)
inactive: all assays above

O=C[C@H](O)[C@@H](O)[C@H](O[C@H]1O[C@H](CO)[C@@H](O[C@H]2O[C@H](CO)[C@@H](O)[C@H](O)[C@H]2O)[C@H](O)[C@H]1O)[C@H](O)CO
inactive: all assays above

CN[C@@H]1CCc2[nH]c3ccc(C(N)=O)cc3c2C1
inactive: all assays above

C[C@H]1C[C@H]2[C@@H]3CCC4=CC(=O)C=C[C@]4(C)[C@@]3(F)[C@@H](O)C[C@]2(C)[C@@]1(O)C(=O)CCl
active: [6] 11.9 µM
inactive: all other assays above

CC(C)CN(C[C@@H](O)[C@H](Cc1ccccc1)NC(=O)O[C@@H]1CCOC1)S(=O)(=O)c1ccc(N)cc1
inactive: all assays above

Cn1nnnc1SCC1=C(C(=O)O)N2C(=O)[C@@H](NC(=O)[C@H](O)c3ccccc3)[C@H]2SC1
inactive: all assays above

O=C(c1cc2ccccc2o1)N1CCN(Cc2ccccc2)CC1
inactive: all assays above

CCOc1ccc(N=C(C)Nc2ccc(OCC)cc2)cc1
inactive: all assays above

CCCCCCCCCCCCCCCC(=O)OC[C@@H](COP(=O)([O-])OCC[N+](C)(C)C)OC(=O)CCCCCCCCCCCCCCC
not listed: [10]
inactive: all other assays above

CCOC(=O)COc1ccc2c(C)c(CCN(CC)CC)c(=O)oc2c1
inactive: all assays above

CCNC(=O)[C@@H]1CCCN1C(=O)[C@H](CCCN=C(N)N)NC(=O)[C@H](CC(C)C)NC(=O)[C@@H](CC(C)C)NC(=O)[C@H](Cc1ccc(O)cc1)NC(=O)[C@H](CO)NC(=O)[C@H](Cc1c[nH]c2ccccc12)NC(=O)[C@H](Cc1cnc[nH]1)NC(=O)[C@@H]1CCC(=O)N1
not listed: [10]
inactive: all other assays above

Cc1cc(-n2c(=O)[nH]c(=O)n(C)c2=O)ccc1Oc1ccc(S(=O)(=O)C(F)(F)F)cc1
inactive: all assays above

Cc1c(N)nc(C(CC(N)=O)NCC(N)C(N)=O)nc1C(=O)NC(C(=O)NC(C)C(O)C(C)C(=O)NC(C(=O)NCCc1nc(-c2nc(C(=O)NCCCN[C@@H](C)c3ccccc3)cs2)cs1)C(C)O)C(O[C@@H]1O[C@@H](CO)[C@@H](O)[C@H](O)[C@@H]1O[C@H]1O[C@H](CO)[C@@H](O)[C@H](OC(N)=O)[C@@H]1O)c1cnc[nH]1 (some centres undefined)
active: [1] 0.15 µM
inactive: all other assays above

C[N+]1(C)CCN(CC(O)(c2ccccc2)C2CCCCC2)CC1 (centres undefined)
inactive: all assays above

CO[C@@H]1[C@@H](O[C@@H]2O[C@H](C)[C@@H](O[C@H]3C[C@@](C)(O)[C@@H](OC(=O)CC(C)C)[C@H](C)O3)[C@H](N(C)C)[C@H]2O)[C@@H](CC=O)C[C@@H](C)[C@@H](O)/C=C/C=C/C[C@@H](C)OC(=O)C[C@H]1O
inactive: all assays above

O=C(O)[C@H](CC(=O)N1C[C@H]2CCCC[C@H]2C1)Cc1ccccc1
inactive: all assays above
